# From PubChem
# TROY NFkB inh – blocks TROY-dependent signaling in reporter cells. actives 0.98% (n = 360,000). Q293 LMP1-TROYcd NF-kB luciferase reporter, 4 h. inhibition, % at 10 µM;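 active = compounds whose plate-normalised and pattern-corrected inhibition of the luciferase reporter signal at the single screening dose is 50% or more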
# KKLEB tox – CF airway cell cytotoxicity counter-screen | KKLEB CF airway cells viability, ATPlite luminescence, overnight; active compounds read low; cells stimulated with P. aeruginosa culture filtrate | activity change (cytotoxicity), % at 5 µM | actives 0.36% (n = 360,000);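 active = corrected activity change at or below -50% at 5 µM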
# Peg3 prom inh – inhibitors of Peg3 promoter. HeLa PEG-Prom luciferase reporter, luminescence, overnight. inhibition, % at 20 µM. actives 1.7% (n = 360,000);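 active = inhibition of at least 50% at 20 µM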
# CF NFkB inh – cystic fibrosis NF-kB activation inhibition | KKLEB NF-kB-GFP reporter, PAF-induced, GFP fluorescence overnight | inhibition, % at 5 µM | AID 588850 | actives 0.86% (n = 360,000);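 active = at least 50% inhibition at 5 µM, scaled per plate between neutral and stimulator controls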;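 also: PAF is a Pseudomonas aeruginosa culture filtrate used as stimulus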
# TWEAK Fn14 block – blocks TWEAK-Fn14 interaction in a reporter cell assay; actives 2% (n = 360,000); TWEAK-stimulated Fn14 reporter cells, luciferase luminescence, 8 h; inhibition, % at 10 µM; in the data active = inhibition above about 50%
# HIF-2a block – inhibitors of HIF-2a | inhibition, % at 18.8 µM | actives 0.72% (n = 360,000) | 786-0 RCC cells HIF-2a reporter, luciferase luminescence, overnight;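 active = inhibition of the luminescence signal of 40% or more relative to plate controls, in a single-dose primary screen at 18.75 µM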
# Mdm2-MdmX confirm – Mdm2/MdmX (human) interaction inhibition, confirmed; shares compounds with HIF-2a block; SaOS-2 split-luciferase Mdm2/MdmX complementation, luminescence; inhibition, % at 8 µM; actives 99% (n = 740); AID 504601;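 active = mean inhibition of the luminescence signal across two replicates at or above 26 percent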
# Target sequence (O15151 whole entry, looked up): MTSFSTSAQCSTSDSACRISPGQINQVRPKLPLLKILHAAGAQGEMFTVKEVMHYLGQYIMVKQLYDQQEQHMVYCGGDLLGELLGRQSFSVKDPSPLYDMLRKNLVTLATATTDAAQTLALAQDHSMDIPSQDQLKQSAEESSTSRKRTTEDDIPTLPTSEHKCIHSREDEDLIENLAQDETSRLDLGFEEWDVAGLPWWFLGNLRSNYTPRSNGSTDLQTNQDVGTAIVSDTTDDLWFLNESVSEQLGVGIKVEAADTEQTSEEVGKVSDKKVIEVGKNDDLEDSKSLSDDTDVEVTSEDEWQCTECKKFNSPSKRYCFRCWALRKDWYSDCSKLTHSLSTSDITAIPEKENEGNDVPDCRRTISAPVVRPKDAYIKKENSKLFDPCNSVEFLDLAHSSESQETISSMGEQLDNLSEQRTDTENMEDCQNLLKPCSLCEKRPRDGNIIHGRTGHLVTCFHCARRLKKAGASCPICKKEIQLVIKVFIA
# Target sequence (Q00987 whole entry, looked up): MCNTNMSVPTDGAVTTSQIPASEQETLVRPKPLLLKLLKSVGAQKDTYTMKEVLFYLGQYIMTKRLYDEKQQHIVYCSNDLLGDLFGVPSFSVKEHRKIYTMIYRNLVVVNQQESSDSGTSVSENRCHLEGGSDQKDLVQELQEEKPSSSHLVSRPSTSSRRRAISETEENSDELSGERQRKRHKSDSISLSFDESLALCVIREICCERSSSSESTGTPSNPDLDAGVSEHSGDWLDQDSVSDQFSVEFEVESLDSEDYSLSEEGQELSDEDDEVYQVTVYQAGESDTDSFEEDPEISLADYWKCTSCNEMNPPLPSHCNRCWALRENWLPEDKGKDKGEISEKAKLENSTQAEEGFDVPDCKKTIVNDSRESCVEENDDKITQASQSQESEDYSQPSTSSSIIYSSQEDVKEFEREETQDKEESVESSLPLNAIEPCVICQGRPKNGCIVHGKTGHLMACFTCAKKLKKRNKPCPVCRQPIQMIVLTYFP
# HIF-2a conf – HIF-2a inhibition, single concentration confirmation | shares compounds with HIF-2a block | 786-0 RCC cells, HIF-2a luciferase reporter luminescence, overnight | inhibition, % at 18.8 µM | actives 56% (n = 1,800);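 active = mean inhibition across four replicates of at least 40 percent at the single tested concentration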
# HIF-1a cs – HIF-1a inhibition counter-screen for HIF-2a hits | shares compounds with HIF-2a block | MiaPaCa-2 HIF-1a luciferase reporter, desferoxamine, overnight | inhibition, % at 18.8 µM | actives 72% (n = 1,800);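 active = mean inhibition of the reporter signal across four replicates at the single tested dose of 50% or more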
# Numbers stand for hits; i = inactive; nt = no result given. Hits are enriched below; roughly 4% of the tested compounds scored in any of these assays.
SMILES,TROY NFkB inh,KKLEB tox,Peg3 prom inh,CF NFkB inh,TWEAK Fn14 block,HIF-2a block,HIF-2a conf,HIF-1a cs,others
Cc1ccc(C)c(C(=O)Cn2ncc(Cl)c(Cl)c2=O)c1,i,i,108.9,i,68.3,86.3,i,104.3,
CC(=O)C(=Cc1ccc(-c2ccccc2)cc1)C(=O)c1ccccc1,i,nt,nt,nt,55,65,i,103,
CCCCn1c(=N)n(CC(=O)c2ccc(Br)s2)c2ccccc21,i,i,95,i,i,50,i,98,Mdm2-MdmX confirm=103
Cc1sc2ncn(CC(=O)N3CCN(c4ccccn4)CC3)c(=O)c2c1S(=O)(=O)N1CCC(C)CC1,i,i,i,i,i,i,nt,nt,
Cc1cc(Nc2ccc([N+](=O)[O-])cc2)c2ccccc2n1,i,i,i,i,i,i,nt,nt,Mdm2-MdmX confirm=103.0
O=C(CCl)N(C1CCCC1)C1CCS(=O)(=O)C1 (centres undefined),i,i,i,i,i,i,nt,nt,Mdm2-MdmX confirm=101.7
Nn1c(SCc2ccc([N+](=O)[O-])cc2)nc2ccccc2c1=O,i,i,i,i,i,i,nt,nt,
NNC(=O)CCN1CCCCC1,70,i,i,i,86,69,i,i,
COc1ccccc1NC(=O)N1CCN(c2ccccn2)CC1,i,i,i,i,i,i,nt,nt,
COc1ccc(/C=N/Nc2cc(C)nc3ccc(Br)cc23)cc1,i,i,101,i,i,46,i,106,
CCN(c1ccccc1)S(=O)(=O)c1ccc(Cl)c(NC(=O)Nc2ccc(Cl)cc2C#N)c1,i,i,i,i,i,i,nt,nt,Mdm2-MdmX confirm=103
Cn1cc(C(CC(=O)O)C(=O)O)c2ccccc21 (centres undefined),i,i,i,i,i,i,nt,nt,
O=[N+]([O-])c1ccc2cn(C3OC(CO)C(O)C3O)nc2c1 (centres undefined),i,i,i,i,i,i,nt,nt,
CCOC1=C2[C@@H](CN(S(=O)(=O)c3ccc(C)cc3)[C@H]2c2ccccc2Cl)[C@H]2C(=O)NC(=O)[C@H]2C1,i,i,i,i,i,i,nt,nt,
O=C(Nc1ccc2nc3n(c(=O)c2c1)CCCCC3)c1c(F)ccc([N+](=O)[O-])c1F,86.1,-86.9,108.0,86.8,106.0,88.3,98.0,96.5,Mdm2-MdmX confirm=103.2
Cc1nc2cc(-c3ccc(Cl)cc3)nn2c(C)c1CCC(=O)NC(C)c1ccc2c(c1)OCCO2 (centres undefined),i,i,i,i,56.1,81.9,92.8,89.1,
O=C(Cn1ncc(Cl)c(Cl)c1=O)NC(=O)NC1CCCCC1,i,-64.3,89.3,90.5,104.1,84.2,91.7,105.6,Mdm2-MdmX confirm=101.5
Cc1[nH]c(=O)c(C(=O)/C=C/c2ccccc2F)c2c1CCCC2,50,i,110,91,89,90,92,100,Mdm2-MdmX confirm=103
Cc1ccc(S(=O)(=O)N2CCN(C(=O)COC(=O)c3ccc(Cl)c(S(N)(=O)=O)c3)CC2)c(C)c1,i,i,i,i,i,i,nt,nt,
Cc1cc(CNC(=O)COc2ccc(F)cc2F)c2ccccc2n1,i,i,i,i,i,i,nt,nt,
COc1ccc(/C=C/c2nc3ccccc3c(=O)o2)cc1,82.6,i,i,i,97.1,42.8,i,88.9,
Cc1ccc(S(=O)(=O)NCCc2nnc3ccc(N4CCOCC4)nn23)cc1,i,i,i,i,i,i,nt,nt,
Cc1ccc(NC(=O)c2nc(S(=O)(=O)Cc3ccccc3)ncc2Cl)cc1,80,-100,100,92,67,95,98,96,Mdm2-MdmX confirm=102
CCc1ccc2c(c1)C(=O)CCC2,i,i,i,i,i,i,nt,nt,
CCN(CC)CCOc1ccc2c(c1)C(=NO)c1cc(OCCN(CC)CC)ccc1-2,i,i,107.2,i,i,54.4,i,106.9,
SMILES,TROY NFkB inh,KKLEB tox,Peg3 prom inh,CF NFkB inh,TWEAK Fn14 block,HIF-2a block,HIF-2a conf,HIF-1a cs,others
CCN(CCc1ccccc1)c1ccc2c(c1)C1CC2CCN1Cc1ccccc1 (centres undefined),i,i,i,i,i,i,nt,nt,
O=C(NNc1ncc(C(F)(F)F)cc1Cl)c1ccc(Cl)c(Cl)c1,i,i,i,i,i,i,nt,nt,
Cc1nnc(NC(=O)c2nc(S(=O)(=O)Cc3ccccc3)ncc2Cl)s1,i,i,110,83,91,64,i,106,
N=c1n(CC(=O)c2ccc(Br)cc2)c2ccccc2n1Cc1ccccc1,i,i,98.8,i,i,i,nt,nt,Mdm2-MdmX confirm=102.0
O=C(/C(=C/c1ccc(Cl)cc1)c1nc2ccccc2[nH]1)c1ccccc1,i,-82,108,89,79,91,43,105,Mdm2-MdmX confirm=103
O=C(CCl)N=c1sccn1Cc1ccc(Cl)cc1Cl,i,-85.4,i,89.8,55.0,i,nt,nt,Mdm2-MdmX confirm=103.5
CC(C)(C)c1ccc(-c2noc(CCC(=O)NCc3ccco3)n2)cc1,i,i,i,i,i,85.1,92.2,i,
O=C(COC(=O)c1ccccc1)NC1CCCC1,i,i,i,i,i,i,nt,nt,
C[C@@]12C(=O)Nc3ccc(F)cc3C(=O)N1[C@H]1c3cc(Br)ccc3OC[C@@H]1[C@@H]2c1ccccc1,i,i,i,i,i,i,nt,nt,
CCC(C)(C)c1ccc(OCCCC[n+]2ccccc2)c(C(C)(C)CC)c1,51,-50,93,62,79,i,nt,nt,Mdm2-MdmX confirm=103
COCCN(CCOC)c1nc(-c2ccc(C)cc2)nc2ccccc12,i,i,i,i,i,i,nt,nt,
CC(C)n1c(/C=C/[C@H](O)C[C@H](O)CC(=O)O)c(-c2ccc(F)cc2)c2ccccc21,i,i,i,i,i,45,i,i,
Nc1c(N(C(=O)Nc2ccc(Cl)c(Cl)c2)C2CCCC2)c(=O)[nH]c(=O)n1Cc1ccccc1,i,i,i,i,i,40,i,103,
O=C(NC(=S)Nc1ccc2oc(=O)ccc2c1)c1cccc(Cl)c1,i,i,i,i,i,i,nt,nt,
O=C(O)CCSCC(=O)c1ccc2c(c1)OCCO2,i,i,i,i,i,57.5,64.2,i,
CCCn1nnc(NC(=O)Cc2ccccc2)n1,i,i,i,i,i,i,nt,nt,
O=C(COc1ncnc2ccccc12)Nc1cc([N+](=O)[O-])ccc1F,i,i,i,i,i,i,nt,nt,
C(=N\Nc1nc2ccccc2s1)/c1ccccn1,nt,nt,nt,nt,nt,nt,nt,nt,Mdm2-MdmX confirm=95
C=CCC(Nc1ccccc1)C12C=CC(O1)C(C(=O)OC)=C2C(=O)OC (centres undefined),i,i,92,i,i,92,94,98,
OCCCNc1c2ccccc2nc2ccccc12,i,i,104,i,i,i,nt,nt,Mdm2-MdmX confirm=97
COc1ccc(OC)c2sc(N(CCCN(C)C)C(=O)CCS(=O)(=O)c3ccccc3)nc12,i,i,109,86,53,45,i,60,
Cc1cccc(CCNS(=O)(=O)c2ccc3c(c2)NC(=O)C(C)S3)c1 (centres undefined),i,i,i,i,i,i,nt,nt,
